tested on: VDR:RXRa (NR concentration 270 nM, RXRa partner concentration 90 nM); assay: PBM binding z-score (relative to random genomic background probes); higher = stronger binding; sequences stand for … in GC…GCGATTGACAGCGTAGAATGAAGG
Method: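 Protein-binding microarray (Agilent 4x180K custom design, double-stranded 60-nt probes: 5' GC cap, 34-nt variable region, 24-nt constant primer region; full probe sequence given). Purified or IVT nuclear receptor:RXRα heterodimers (3:1 NR:RXRα, mostly 270:90 nM) or homodimers were incubated for 1 h in PBS with 2% milk and no ligand, then detected with Alexa488 antibodies. Fluorescence from o1-orientation probes (~5 replicates averaged) was converted to z-scores against 500 random hg19 background probes. Variable regions are seed direct-repeat (DR0–DR5) sites, all their single-nucleotide variants and half-site ablations.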

Sequence | PBM binding z-score
ATCTCTAGGTAAAAGTTCATTGAATCCCGAGGAT | 2.82
TCTATTAGGTGATTAGGGCAACCGAAACAGCGGA | 0.268
ACTAGTTGGTCAGCTGAGGTCACTCACAATTCGG | 3.95
GCAGACAGGTGAAACGCAGGTAACTGAGGGTGGC | -0.361
ATATGTAGTTTAGCTGGGGTCATTCAGACTAGGC | 5.22
TGTCAAAGTTCAATGGTAACGTAAGTATCCACAC | 3.81
TTACCAAGGTGAAAGGTCGTTTATGCACGCCTTG | 3.32
CCTACTGGGCCACGAACGGTCATTGATTCAGTGA | -0.227
CCTAGTTGGTCAGGAGGTGACACACCGGATATGA | 0.277
AGAACGAGGGTACGCTGAGTTGATAGCAGAGTAG | 1.15
TAGCCTAGGTTATTGGGCCAGTATAGTACGCATC | -0.034
GCGACTTGGGCAAAGCAGGTTACCATAAGGTTGG | -0.467
CCTGCTGGGCCACGAAAGGTCATTGATTCAGTGA | 4.08
ATCTCTAGGTAAAAGTTCAGTTAATCCCGAGGAT | 1.44
TCGAGTAGGTTACCAATGGGGAATTCAGCTTTCT | 0.0458
CGTCCAAGGTCATAGGAGGTCAGGGAAGACAGAT | 6.49
AGGATGAGGTTATTAAGATCAGGGAATTGCGGTC | 2.66
CCTCGGAGGATAGAAGGTCAGAGCTGTCCGCTTT | 0.755
CGAACTAGGTCATCCAGTACAGTGAATACATTGA | 5.08
TAGCCTAGGTCATTCGGCCAGTATAGTACGCATC | 2.24

Sequence | PBM binding z-score
ATCTCTAGGTAACCAAGTTCAGTTAATGCCGAAC | 4.33
CGAACTAGGTCATTGACAGCACAGTGAATAGTAA | 2.15
GAGACAGGGTCAAGGCCAGAGTACGCGTATTGAT | 4.4
CCTATTAGTTGTCCATAAGGGCAACCGAAGCTCG | 0.958
AGTCAAAGTTCAGGACTAGGTAACGTAAAGCACG | 2.4
GCATATAGGTAATACAAGGTGAAACTCCGATTGT | 0.732
GGAACGAGGGCAAAGTTGGTAGCATCTGTCGACG | 1.14
CTCGAAACGTCGTGCTCAGGTGAGTATACCAAAC | -0.365
GATACAGGGTCAAGCCCAGAGTACGCGTATTGAT | 4.5
GATCGGAGGACAAGGTCAGAGCTTTGTCCGTAGA | 1.44
ATCGAAAGGTCGACGTGGTGAGTATACACCGTTT | 2.73
CGTCCAAGGTCTAAGGTCAGTGAAGAGATGACGG | 1.73
CGTCCAAGGTCAGCAGGTCAGCGAAAGCGACGTG | 4.26
GGAGCGAGGGCAAAGTTGATAGCATCTGTCGACG | 0.834
ATATGTAGGTTAGCTGCGGTCATTCAGACTAGGC | 2.23
TCTTGTAGATCAGCAGGTTAAGATAGCTGGCCAA | 0.44
CGAACTAGGTCAAGGACACTGAATCTCCGCACGC | 1.57
CAGCCTAGGTCAGGGCCAGTATAGGAGGAACGTT | 0.31
CCGACTAGGGCAAAGGTTACCATACTCAGTACGA | 1.61
CGTGAAAGTTCAAGGTAACGTAACAGAAAGCAGC | 3.81
